For part of these data: Entries with a potency or affinity are not part of this list. Active and inactive are the calls of the source. Unless noted, the rule behind the calls is not given here.
Key:
[1] = biological target: Cell division control protein 42 homolog (Homo sapiens) (UniProt P60953); assay: activated mutant Cdc42 GTP-binding inhibitors, dose response, biochemical, multiplex bead flow cytometry, Bodipy-FL-GTP (AID 1333;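 active = fitted half-maximal concentration within the tested dose range, moderate curve steepness, a statistically real signal drop, and little compound fluorescence or tag-binding interference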)
[2] = biological target: Cell division control protein 42 homolog (Homo sapiens) (UniProt P60953); assay: wildtype Cdc42 GTP-binding inhibitors, dose response, biochemical, multiplex bead flow cytometry, Bodipy-FL-GTP (AID 1334;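 active = fitted half-maximal concentration within the tested range, moderate curve steepness, significant signal drop, and little compound fluorescence or bead-linkage interference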); details: bead-based flow cytometry, Bodipy-FL-GTP binding to GST-Cdc42; at 100 µM (top of the series) unless noted
[3] = biological target: GTPase HRas (Homo sapiens) (UniProt P01112); assay: inhibitors of GTP binding to wildtype Ras, dose response, biochemical, multiplex bead flow cytometry (AID 1335;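 active = fitted half-maximal concentration within 10 nM to 100 µM, steepness 0.5 to 2, significant signal drop, low assay interference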); details: bead-based flow cytometry, Bodipy-GTP binding to GST-Ras; at 100 µM (top of the series) unless noted
[4] = system: Ras-related protein Rab-7a (dog), GTP binding; assay: Rab7 GTP binding inhibitors, potency, dose response, biochemical, wildtype, multiplex bead flow cytometry (AID 1336)
[5] = biological target: Ras-related C3 botulinum toxin substrate 1 (Homo sapiens) (UniProt P63000); assay: wildtype Rac1 GTP binding inhibitors, dose response, biochemical, multiplex bead flow cytometry (AID 1340;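 active = dose curve with midpoint inside tested range, moderate steepness, plateau gap beyond fit error, low compound glow and bead-link interference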); details: GST-Rac1 beads, Bodipy-FL-GTP binding; at 100 µM (top of the series) unless noted
[6] = biological target: GTPase HRas (Homo sapiens) (UniProt P01112); assay: activated Ras mutant GTP binding inhibitors, dose response, biochemical, multiplex bead flow cytometry (AID 1341;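 active = dose-response curve with midpoint inside the tested range, moderate steepness, significant amplitude and little compound fluorescence or bead-attachment interference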;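 note: GST-tagged constitutively activated Ras mutant immobilized on beads and multiplexed with other GTPases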)

Sequence of Cell division control protein 42 homolog (Homo sapiens) (P60953 whole entry, looked up): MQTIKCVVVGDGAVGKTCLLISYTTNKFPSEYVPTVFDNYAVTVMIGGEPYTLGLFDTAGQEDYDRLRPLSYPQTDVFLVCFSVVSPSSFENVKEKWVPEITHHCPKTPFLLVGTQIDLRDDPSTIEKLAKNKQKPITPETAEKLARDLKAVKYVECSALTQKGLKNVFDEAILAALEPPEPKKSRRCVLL
Sequence of GTPase HRas (Homo sapiens) (P01112 whole entry, looked up): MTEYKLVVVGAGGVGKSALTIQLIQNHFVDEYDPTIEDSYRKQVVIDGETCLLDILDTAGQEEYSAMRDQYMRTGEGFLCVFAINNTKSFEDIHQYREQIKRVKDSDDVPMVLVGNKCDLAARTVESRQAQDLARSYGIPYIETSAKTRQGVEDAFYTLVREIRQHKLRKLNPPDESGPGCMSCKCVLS

SMILES	outcome [1]	fluorescence, percent of control (lower = inhibition) [2]	GTP binding, percent of control [3]	outcome [4]	GTP binding signal, raw median fluorescence (lower = inhibition) (MCF (arbitrary fluorescence units)) [5]	outcome [6]
O=c1c2ccccc2nc2ccc(NCc3cccs3)nn12	inactive	33.1%	76.2%	inactive	195	inactive
CN1/C(=C\C=C(/C#N)C(=O)Nc2ccc(Cl)cc2)C(C)(C)c2ccccc21	inactive	76.8%	80%	inactive	226	inactive
CCc1nnc2c(N(C)C)nc3ccccc3n12	inactive	34.8%	76.3%	inactive	168	inactive
Cc1nc2sccn2c1-c1nc(-c2cc3ccccc3o2)cs1	inactive	50.9%	57.4%	inactive	155	inactive
O=C(Cn1cnc2c(nnn2Cc2ccccc2F)c1=O)NCC1CCCO1 (stereo not drawn)	inactive	51.6%	63.1%	inactive	208	inactive
CC(=O)Nc1ccc(Nc2ccc3c4c(cc(=O)n3C)-c3ccccc3C(=O)c24)cc1	inactive	34.8%	80.5%	inactive	205	inactive
Cc1cccc(CNc2ncccc2C(=O)O)c1	inactive	61.9%	224%	inactive	57	inactive
CC(C)NC(=S)N=Nc1c(O)[nH]c2ccc([N+](=O)[O-])cc12	inactive	29.1%	67.1%	inactive	128	inactive

Reference: PubChem BioAssay
